This is a sample that favours compounds with a hit; in the whole collection about 12% have one here.
JMJD2A Tudor: qHTS Assay for Inhibitors of JMJD2A-Tudor Domain; Potency, µM (series often up to 114 µM), without a hit: top-dose activity change, negative = inhibition, hits mostly inhibitors; Lysine-specific demethylase 4A (Homo sapiens), O75164; AlphaScreen JMJD2A-Tudor / H3K4me3 peptide binding; 4.4% of 390,000 active; note: % is set by controls: 0 for no effect and ±100 for the full control effect; nearly all actives have a fitted effect of over 50% in size
TDP1 block: qHTS Assay for Inhibitors of Tyrosyl-DNA Phosphodiesterase (TDP1); recombinant TDP1, AlphaScreen DNA substrate cleavage; AID 485290, 2010; Potency, µM (top dose mostly 130 µM), for inactives: top-dose activity change, negative = inhibition, most hits filed as inhibitors; 0.28% of 350,000 active; note: % is set by controls: 0 for no effect and ±100 for the full control effect; nearly all actives have a fitted effect of over 40% in size
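Tdp1 1 nM final; 15 min RT w/ cpd; substrate 15 nM, 5 min; beads 10 ug/ml, 10 min; AlphaScreen read. Neg ctrl: no enzyme.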
G9a inh: qHTS Assay for Inhibitors of Histone Lysine Methyltransferase G9a | Potency, µM (series often up to 102 µM), for the others: at the highest dose activity, negative = inhibition, actives largely listed as inhibitors | AID 504332, 2011 | G9a H3K9 monomethylation, AlphaScreen, 2 h | 8.8% of 350,000 active | Histone-lysine N-methyltransferase EHMT2 (Homo sapiens), Q96KQ7; note: % is set by controls: 0 for no effect and ±100 for the full control effect; nearly all actives have a fitted effect of over 75% in size
Target sequence (Q96KQ7 913-1193 limits assumed): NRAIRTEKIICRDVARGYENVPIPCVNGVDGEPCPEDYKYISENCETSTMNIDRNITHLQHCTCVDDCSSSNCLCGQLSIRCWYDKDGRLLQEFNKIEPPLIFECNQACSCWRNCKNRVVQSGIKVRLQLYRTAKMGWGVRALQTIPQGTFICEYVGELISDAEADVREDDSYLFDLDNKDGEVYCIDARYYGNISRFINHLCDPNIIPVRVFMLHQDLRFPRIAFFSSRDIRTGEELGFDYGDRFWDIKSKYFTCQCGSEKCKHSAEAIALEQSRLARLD
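Using a bead-based AlphaScreen, monomethylated H3K9 product from 2 h room-temperature reactions (G9a 20 nM, peptide 500 nM, SAM 20 uM) was detected with 0.5 ug/mL rabbit anti-H3K9me1 antibody.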
BAZ2B inh: qHTS Assay for Inhibitors of BAZ2B; Bromodomain adjacent to zinc finger domain protein 2B (Homo sapiens), Q9UIF8; AlphaScreen BAZ2B-H3K14Ac peptide displacement; Potency, µM (series often up to 114 µM), for inactives: at the top dose activity change, negative = inhibition, actives largely listed as inhibitors; 4.4% of 360,000 active; note: % is set by controls: 0 for no effect and ±100 for the full control effect; nearly all actives have a fitted effect of over 60% in size
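BAZ2B 50 nM plus b-H3(5-23)K14Ac 50 nM, PBS pH 7.4/0.01% Tween-20, 30 min RT; compound added (max 110 uM), 30 min RT; streptavidin donor/Ni-chelate acceptor beads 10 ug/mL final, 20 min dark; AlphaScreen read.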
Sfp inh: qHTS Assay for Inhibitors of Bacillus subtilis Sfp phosphopantetheinyl transferase (PPTase) | Biochemical Sfp PPTase activity, qHTS | Potency, µM, for the others: largest response in the series, negative = inhibition, hits mostly inhibitors | AID 1490, 2009 | 3.5% of 310,000 active | 4'-phosphopantetheinyl transferase ffp (Bacillus subtilis), Q9F4F7;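 note: the enzyme is Sfp with the accession as filed and its product quenches rhodamine fluorescence; 0% = enzyme reaction without inhibitor and -100% = no enzyme wells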
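Fluorescence-quenching assay with 15 nM Sfp, 5 uM rhodamine-CoA and 12.5 uM BHQ-2-labelled ybbR peptide in pH 7.6 Hepes/MgCl2 buffer. Enzyme was pre-incubated with compound for 15 min at room temperature. Rate was taken from the 30-min fluorescence change (525/598 nm).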
HP1b chromo inh: HTS for Inhibitors of HP1-beta Chromodomain Interactions with Methylated Histone Tails; AID 540317, 2011; Potency, µM (titrated, usually from 114 µM), inactives show top-dose activity change, negative = inhibition, hits mostly inhibitors; AlphaScreen HP1-beta / biotin-H3K9me3 peptide binding; 0.56% of 390,000 active; Chromobox protein homolog 1 (Homo sapiens), P83916; note: nearly all actives have a fitted effect of over 70% in size
Target sequence (P83916 whole entry, looked up): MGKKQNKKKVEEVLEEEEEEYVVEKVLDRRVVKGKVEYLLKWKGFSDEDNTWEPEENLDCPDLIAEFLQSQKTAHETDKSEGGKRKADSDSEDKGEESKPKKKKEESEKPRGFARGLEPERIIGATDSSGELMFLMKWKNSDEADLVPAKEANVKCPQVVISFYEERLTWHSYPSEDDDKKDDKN
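AlphaScreen: HP1-beta (50 nM) preformed 30 min with biotin-H3(1-18)K9me3 peptide (50 nM) in PBS pH 7.4, 0.01% Tween-20. Compound added for 30 min at RT, then streptavidin donor/nickel chelate acceptor beads (10 ug/mL) for 30 min.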
An asterisk follows results filed as active; ? = inconclusive; / = no result given; ! = not active in a repeat; [ ] = another dose, or the depositor's remark. Calls come from the whole dose curve; as a rule, active = well fitted curve in the direction sought with a large enough effect; inconclusive = small, poorly fitted or top-dose-only effect, or another doubt; inactive = no such curve, though single readings can be large; an effect the other way counts as inactive or inconclusive. Potency is the fitted concentration of half-maximal effect.

SMILES	JMJD2A Tudor	TDP1 block	G9a inh	BAZ2B inh	Sfp inh	HP1b chromo inh
Cc1ccc(NC(=O)CSCC(=O)Nc2cc(C(F)(F)F)ccc2N2CCOCC2)cc1	-8%	/	-53%	3%	/	39%
Cc1cc2c(cc1C)N(C(=O)CSC1=NCCS1)C(C)(C)c1ssc(=S)c1-2	6.3µM*	8%	5µM*	8.9µM*	7%	?
COc1ccc(C2C=C(c3ccccc3)Nc3ncnn32)cc1 (centres undefined)	-9%	9%	?	?	-14%	51%
COc1ccc(NC(=O)CN2CCN(CC(=O)Nc3ccc(OC)c(OC)c3)CC2)cc1	-8%	5%	-8%[12.7 µM]	-1%	9%	18%
Cc1ccc(CNC(=O)CS(=O)(=O)c2cn(CC(=O)N3CCOCC3)c3ccccc23)cc1	-4%	1%	25µM*	1%	40µM*	36%
COc1ccc(S(=O)(=O)Cc2ccc(C(=O)N3CCN(Cc4ccccc4)CC3)o2)cc1	-31%	4%	35µM*	-6%	7%	21%
Cn1c(CSCc2ccccc2)nnc1SCC(=O)Nc1ccc(C(=O)O)cc1	-15%	3%	/	0%	-10%	29%
Cc1cc(SCC(=O)Nc2cccnc2Cl)nc2ccccc12	-5%	-8%	12%	1%	-7%	36%
Cc1nc2c(C(=O)N3CCOCC3)cnn2c(C)c1Cc1cccc(Cl)c1	/	5%	50µM*	-22%	10%	/
Cc1ccc(-c2nnn(CC(=O)N(CC(=O)NC3CCCCC3)c3cccc(F)c3)n2)o1	-4%	11%	-1%	4%	20%	10%
CCCCNC(=O)[C@H]1C[C@H]1[C@@H](O)[C@H](CO)NC(=O)[C@H](Cc1ccccc1)NC(=O)OC(C)(C)C	-6%	/	21%	-1%	15%	68%
Cc1ccsc1CN1CCC(C(=O)NCc2ccccc2Cl)CC1	7.9µM*	8%	10µM*	-8%	?	?
CC(C)c1ccc(Nc2nnns2)cc1	?	/	10µM*	-13%	20µM*	?
CCOC(=O)Cn1c2[n+](c3ccccc31)CC(O)CS2 (centres undefined)	45µM*	2%	?	?	-9%	7%
O=C(N/N=C(\Cc1ncc[nH]1)c1ccccc1)c1ccncc1	40µM*	8%	-23%	8.9µM*	-12%	47%
CN(CC(=O)Nc1ncn[nH]1)S(=O)(=O)c1ccc(Cl)cc1	?	5%	89µM*	50µM*	11%	30%
O=C(c1cccs1)N1N=C(c2ccccc2)CC1c1ccc(O)cc1 (centres undefined)	-23%	8%	?	-28%	20µM*	?
CCOC(=O)c1sc(=S)n(-c2cc(F)ccc2F)c1N	?	-1%	26%[0.501 µM]	-9%	56µM*	-35%
Cc1cc(CN(C)C(=O)CC2C(=O)NCCN2Cc2ccc(F)c(F)c2)on1 (centres undefined)	-18%	8%	/	3%	6%	35%
Cc1ccc(-c2nc(CSc3nncn4c3cc3occc34)c(C)o2)cc1	-18%	-3%	0%[59 µM]	-14%	/	22%
COc1ccc(N(C=O)C(C(=O)Nc2c(C)cccc2C)c2ccccc2)cc1 (centres undefined)	-3%	/	/	/	/	54%
COCCN(C(=O)C1CC(=O)N(Cc2ccc(C)cc2)C1)c1c(N)n(CC(C)C)c(=O)[nH]c1=O (centres undefined)	-5%	-3%[56.1 µM]	6%[2.33 µM]	0%	/	50%
Cn1c(=O)n(C)c2cc(N3CCOCC3)c(NS(=O)(=O)c3cccc(C#N)c3)cc21	50µM*	14%	6.3µM*	22µM*	/	?
CC(=O)N1CCc2c(sc3c2c(=O)n(-c2ccc(C)cc2)c(=O)n3Cc2c(F)cccc2Cl)C1	-14%	4%	2%[59 µM]	2%	/	21%
Cc1ccc(CNC(=O)CCSCc2cnn(-c3ccccc3)c2-n2cccc2)cc1	-12%	3%	-33%[59 µM]	-3%	/	22%
SMILES	JMJD2A Tudor	TDP1 block	G9a inh	BAZ2B inh	Sfp inh	HP1b chromo inh
COc1ccc(NC(=O)CSc2nc(-c3ccc(OC)cc3)[nH]c2-c2ccc(OC)cc2)cc1	-24%	5%	-4%[59 µM]	-4%	/	13%
COc1ccc(-c2noc(-c3nnn(-c4ccc(C(C)C)cc4)c3C)n2)cc1OC	-9%	3%	-2%[59 µM]	-10%	/	14%
Nc1c(C(=O)Nc2ccccc2F)sc2nc(-c3cccnc3)ccc12	-1%	-2%	/	-10%	?	42%
COc1cc2ccccc2cc1C(=O)N1CCN(c2nc3c(F)cccc3s2)CC1	-21%	0%	-38%[59 µM]	-22%	/	1%
CCOC(=O)N1CCN(Cc2cc(Cl)c3cccnc3c2O)CC1	22µM*	3%	/	10µM*	?	6%
Cc1c(NC(=S)N/N=C/c2ccc([N+](=O)[O-])cc2O)c(=O)n(-c2ccccc2)n1C	45µM*	9%	2%	14µM*	31%	29%
CCN(CC)c1ccc(C=Nc2ccc(C)cc2)c(O)c1	-2%	5%	?	14%	-17%	72%
O=C(O)c1ccc(NC(=S)NC(=O)c2cncc(Br)c2)cc1	-8%	0%	40µM*	?	-25%	-1%
COc1cc2c(cc1OC)C(c1cccs1)N(C(=S)NC(C)C)CC2 (centres undefined)	-32%	2%	-27%	-30%	14%	-14%
CN1C[C@@H]2[C@@H]3C(=O)N(Cc4ccccc4)C(=O)[C@@H]3[C@](Cc3ccccc3)(C1=O)N2C(=O)c1ccc(F)cc1	-13%	/	/	/	/	32%
CN(C(=O)c1ccc(NC(=O)Cc2ccc(NC(=O)C3CCCN(C(=O)c4ccccc4)C3)cc2)cc1)C1CCCC1 (centres undefined)	-11%	/	/	/	/	37%
C=C(CC)C(=O)c1ccc(OCC(=O)O)c(Cl)c1Cl	-29%	3%	71µM*	-30%	20µM*!	18%
CCS(=O)(=O)N1CC(=O)N(c2cc(C)cc(C)c2)C(C)(C(=O)NC2CCCCC2)C1 (centres undefined)	-4%	7%	7%[59 µM]	2%	/	36%
Cc1cc(C)nc(SSc2nc(C)cc(C)n2)n1	10µM*	/	0.4µM*	4%	2.2µM*	35%
CCOC(=O)c1c(NC(=O)c2ccc(S(=O)(=O)N3CCOCC3)cc2)sc2c1CCN(C)C2	-20%	8%	50µM*	?	-21%	16%
O=C(Nc1ccnn1C1CCN(C2CCCCC2)CC1)c1ccccc1	3%	2%	18%	3%	7%	2%
N=C(N)Sc1nc(N2CCCCC2)nc(N2CCCCC2)n1	-14%	5%	9%[12.7 µM]	79µM*	-20%	30%
Cc1cc(C(=O)OCC(=O)NC(=O)C2CCCCC2)ccc1[N+](=O)[O-]	-7%	0%	/	/	/	20%
O=C(CN1CCN(c2ccccc2F)CC1)c1c[nH]c2ccc(F)cc12	-17%	3%	?	2%	3%	13%

Screens as filed in PubChem BioAssay.
